{"source": "paper PMC12136788", "binders": {"B1": {"name": "24016654_24036560_782_3pUTR_ENSMUSG00000024277_ENSMUST00000025127|mouse|control|control (ssRNA)", "RNA": "GGGAGUUCUACAGUCCGACGAUCCGUUUCUAAAUCUUUGUCAGAUCUGGAUGCAGAGCCACUGGAUGAAGCCCUUUUGGCAGACGAGGGGCGAGAAGGUGUGGAUCCUGGCUUAGAUGCAGGACUUGACUUAGCCGCGCCUGCCAACAGAGGAUUGAGCAUCA"}, "B2": {"name": "chr11:77340908:77340909:-_ENSG00000074201_ENST00000525064|hu_mus|FALSE|FALSE (ssRNA)", "RNA": "GGGAGUUCUACAGUCCGACGAUCGUUUGGAUCCCUGGACACCGCAUGUAAACUAAUGGUGGGGUAUUCCAGUGAGAAUCCUAAUCCCGAACCAUCUAACCAGGACAGGCGGCUCUCCGCGAUGUAAAGCGUGCCGGUGCCGAGCAACAGAGGAUUGAGCAUCA"}, "B3": {"name": "chr11:115359427:115359428:-_ENSMUSG00000020737_ENSMUST00000021083|mus_hu|motif|central (ssRNA)", "RNA": "GGGAGUUCUACAGUCCGACGAUCUGCAGUUCACAAGCAUGGAGGAAACAGACAGAACGACAGCGUUCAGGACAGUCAGAGCGGACCCAAGACGAGGCUGGACUUGCCGCCAGGGGGAUUUCUUCUGGAUGGCACUGGGGCCGGCAACAGAGGAUUGAGCAUCA"}, "B4": {"name": "chr11:63961690:63961691:+_ENSG00000168439_ENST00000305218|hu_mus|FALSE|FALSE (ssRNA)", "RNA": "GGGAGUUCUACAGUCCGACGAUCUUCAUGUUUUAAACCUUCUUCAUAGGUUCGUUUGGCUUCCUCAAACCGGUUUAGGAAUUCAAGGGCUGCUGCUUUUCUUGAAUAACCCUUGCCCCAGUCAGGCUUCAGGUCAACAGUCUUCAACAGAGGAUUGAGCAUCA"}, "B5": {"name": "chr13:42873775:42873776:+_ENSG00000023516_ENST00000025301|hu_hu|FALSE|FALSE (ssRNA)", "RNA": "GGGAGUUCUACAGUCCGACGAUCAGAAGACGAAAAAAAUGUUUUCUGUAAAUCACUAUCUUUAUCUGAAGCAUUAGAUGACCUAUAGAAACUCCUUUGGGUCCAAGGCUCUGAAAUUGAUGUUGUGACUGAAGUUUUCACAGACAACAGAGGAUUGAGCAUCA"}, "B6": {"name": "chr9:100389865:100389866:-_ENSG00000136925_ENST00000341170|hu_mus|FALSE|FALSE (ssRNA)", "RNA": "GGGAGUUCUACAGUCCGACGAUCUAUCAGUGGGACAGGUUCCUUGCAGACAAGUAUCUUCCGCAAACCCUAGGCCUUUCCUGGGUCUCCCUUCACCAACUUGGCGCUGCUCCCCGCCCUCGAGCCCACGCCCCCCGGCGCGCGCAACAGAGGAUUGAGCAUCA"}, "B7": {"name": "chr9:74904954:74904955:+_ENSMUSG00000007656_ENSMUST00000169492|mus_mus|FALSE|FALSE (ssRNA)", "RNA": "GGGAGUUCUACAGUCCGACGAUCUCAAAAGGAAGAUACAGAAGAAAUCAAUACAACAGAGGUCCUGUUAAAUAAGAGUAACAUACAAAGCUGUAAUCAUGAGAAAGUAAAGAAAGCCAGAGCAUUAAAGCUGUAAAACUUGCUCAACAGAGGAUUGAGCAUCA"}, "B8": {"name": "chr14:73742652:73742653:-_ENSG00000133961_ENST00000557597|hu_hu|FALSE|FALSE (ssRNA)", "RNA": "GGGAGUUCUACAGUCCGACGAUCCCCCUUUACCUUUGGCAAGAUUACUUACAACUCAUACAACUUCUUAAUAUCUGAGAACUAUUUAAAAUAUUCUAAAUGCAUAAAAAUAAAGAUUUUGGCUUUUGAUAUAUAUAAUAUUUACAACAGAGGAUUGAGCAUCA"}, "B9": {"name": "chr11:18422405:18422406:+_ENSG00000134333_ENST00000379412|hu_hu|motif|central (ssRNA)", "RNA": "GGGAGUUCUACAGUCCGACGAUCCAGCUUGGAGUUUGCAGUUACAUUAUAGUCUUUGCCAGAGACAAUCUUUGGUGUUCGGAGGAAAAGGCUGCCAUGUUGGAGAUCCAUCAUCUCUCCCUUCAAUUUGUCUUCGAUGACAUCCAACAGAGGAUUGAGCAUCA"}, "B10": {"name": "chr14:89338683:89338684:+_ENSG00000165533_ENST00000346301|hu_hu|hu_hu_hu_mus_False|58_108 (ssRNA)", "RNA": "GGGAGUUCUACAGUCCGACGAUCGUGGUUGUUGUUGACCAGGGCCAGCCUGAAGCAUUGGUGGGCCAAGUUUGUAUCUCCUAUUCCCACAGCUAUGUGCCCCAGGUUGUACCAGACAUCAGCUGCCUCUUCUUCAUUUUCAGCCAACAGAGGAUUGAGCAUCA"}, "B11": {"name": "chr2:198351390:198351391:-_ENSG00000144381_ENST00000345042|hu_hu|hu_hu_hu_mus_False|78_78 (ssRNA)", "RNA": "GGGAGUUCUACAGUCCGACGAUCUCAUUCCCACCCUCCACAGAAAGGCUGCUUCUGUUCUCAUCUGUGGUGACACAGCGCUACAGUCCUGAUGCUCACAGAACAGUAGAGAUGCCUCAGUGAUUUAAGUUGAAAGCAGGACACCAACAGAGGAUUGAGCAUCA"}, "B12": {"name": "chr4:34758383:34758384:-_ENSMUSG00000039967_ENSMUST00000047950|mus_mus|FALSE|FALSE (ssRNA)", "RNA": "GGGAGUUCUACAGUCCGACGAUCUUCAUCAUCUGAACCAUCGUUGUCAUUAAACACUAUGAAAUCUGUUGAAUAAAGACUAUUCUUUUUUAUGGGUCGCUGUUCCUGUUUAGCCACAGUAUUAAUAUUAGUCUUUUGAUUUUCCAACAGAGGAUUGAGCAUCA"}, "B13": {"name": "chr17:13115065:13115066:+_ENSMUSG00000068039_ENSMUST00000151287|mus_mus|FALSE|FALSE (ssRNA)", "RNA": "GGGAGUUCUACAGUCCGACGAUCGAUACUUGCUCCAGAAGCUUUUGCAACAUGCUUCAGGUCUCGUUUUAAAACUCUCCUAACAGCCAUGGCACCAGCUUCCACAAAAUACUUGAGAUACAUAUCAUCAAUGCCACCAGUGGUCAACAGAGGAUUGAGCAUCA"}, "B14": {"name": "chr15:31385891:31385892:-_ENSMUSG00000039100_ENSMUST00000090227|mus_mus|motif|central (ssRNA)", "RNA": "GGGAGUUCUACAGUCCGACGAUCAUUCACUCCUAAACAGACACCCCUAGGCCUUAGUCACUCAUUUCCAUCUAAGGUUCGGUAGGAUUGUCAUGAUUACAAAAUGAGGCACUCAGACAGAUAGACAGGAAUGGAGACAUACAUCAACAGAGGAUUGAGCAUCA"}}, "note": "In all, about 24,000 sequences were measured (“enrichment r”: median about 0.99, highest 2% from about 3.7 on). The list is a sample of the results.", "data": [{"target": "T1, UNK ZnF1-3 (human, UniProt Q9C0B0 31-174)", "T1 sequence": "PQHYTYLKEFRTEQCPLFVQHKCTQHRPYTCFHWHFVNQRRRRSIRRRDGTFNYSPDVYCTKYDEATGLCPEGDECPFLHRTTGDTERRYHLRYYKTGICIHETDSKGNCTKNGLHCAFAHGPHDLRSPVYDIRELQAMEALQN", "assay": "nsRBNS (natural sequence RNA bind-n-seq); RBNS binding buffer (assumed for nsRBNS): 25 mM Tris pH 7.5, 150 mM KCl, 3 mM MgCl2, 0.01% Triton X-100, 500 ug/ml BSA, 20 U/ml SUPERase-In, 4 C; UNK is unkempt and MSI1 is Musashi-1; names of the RNAs are library labels; protein concentration not given here; high values mean tight binding", "units": {"binding signal": "enrichment R"}, "values": [{"binder": "B1", "binding signal": 0.536}, {"binder": "B2", "binding signal": 0.705}, {"binder": "B3", "binding signal": 1.45}, {"binder": "B4", "binding signal": 0.607}, {"binder": "B5", "binding signal": 0.809}, {"binder": "B6", "binding signal": 1.19}, {"binder": "B7", "binding signal": 2.34}, {"binder": "B8", "binding signal": 1.07}, {"binder": "B9", "binding signal": 0.638}, {"binder": "B10", "binding signal": 0.492}, {"binder": "B11", "binding signal": 1.4}, {"binder": "B12", "binding signal": 0.418}, {"binder": "B13", "binding signal": 0.985}, {"binder": "B14", "binding signal": 1.25}]}]}
